# Experimental data as given in PubChem BioAssay AID435022 (Sanford-Burnham Center for Chemical Genomics, 2010).
# About 1,100 (0.33%) of roughly 330,000 compounds were called active. What follows is part of a selection rich in actives, with near analogues and random picks from the rest. Values without a mark were called inactive. No stated cut-off is given here; in the data, active means inhibition above about 35%; inactive means the rest.
# Assay: inhibitors of PMA/ionomycin-induced NF-kB reporter, 697 cells, primary screen, B-cell NF-kB inhibitor project, cell-based, luminescence, uHTS (AID 435022)
# Conditions: 697 B-cell NF-kB luciferase reporter, 16 h, at 4 µM, active compounds read high
row,SMILES,inhibition
1,C=CCC[C@@H](Cc1ccc(F)cc1)C(=O)O[C@H](CNC(=O)[C@H](CC=C)CC(=O)N(CCO)Cc1ccccc1)c1ccccc1,1.62%
2,O=C(NCCCN1CCOCC1)c1cc(-c2ccc(Cl)cc2)on1,46.3% (active)
3,O=c1oc(-c2ccccc2NS(=O)(=O)c2ccc(Cl)cc2)nc2ccccc12,6.5%
4,CCOC(=O)c1c(C)n(C)c2ccc(OC)c(NS(=O)(=O)CC)c12,-4.31%
5,O=C(COC(=O)c1ccc([N+](=O)[O-])cc1Cl)NC(=O)c1ccccc1,-5.46%
6,CCCNC(=O)c1ccc(N2CCC3(CC2)CC(c2ccc(Cl)cc2)=NO3)c([N+](=O)[O-])c1,-1.96%
7,COc1ccc(CNc2nc(NCc3ccc(OC)cc3)c3ncn(C4CCCC4)c3n2)cc1,-55.3%
8,COc1ccc(C(=O)n2nc(C)c(Br)c2C)cc1OC,-0.0717%
9,Cc1ccccc1C(=O)NNC(=O)CN1C(=O)c2ccccc2C1=O,8.67%
10,CN1CCN(CCCCOc2ccccc2-c2ccccc2)CC1,-15%
11,CCOc1ccc(C(=O)Nc2cc(Cl)ccc2-n2cncn2)cc1OC,14%
12,C/C(=N\Nc1nc(N2CCOCC2)nc(N2CCOCC2)n1)c1ccc([N+](=O)[O-])cc1,5.8%
13,Cc1cc(Nc2cc(N3CCN(C)CC3)nc(Sc3ccc(NC(=O)C4CC4)cc3)n2)n[nH]1,37% (active)
14,C=CCSc1nc(N)cc(=O)[nH]1,36.8% (active)
15,Cn1c(-c2ccc(F)cc2)cc2onc(-c3ccccc3Cl)c2c1=O,-275%
16,CN=c1scc(-c2cc(OC)ccc2OC)n1/N=C/c1c(C)[nH]c2ccccc12,-18%
17,CN(C)C(=O)CCc1ccc2c3c([nH]c2c1)[C@]1(CCC2CCCC2)[C@@H](C(=O)N2CCOCC2)C[C@H](CC(=O)NCc2ccco2)C(=O)N1CC3,13.5%
18,COc1ccc(CNC(=O)c2ccc(Br)s2)cc1OC,-2.07%

row,SMILES,inhibition
1,CCCNC(=O)c1ccc(N2CCC3(CC2)CC(c2cccc(Br)c2)=NO3)c(NC(=O)c2ccco2)c1,35.6% (active)
2,CC(C)(C)c1ccc(OC2=CS(=O)(=O)c3ccccc32)cc1,-29.9%
3,O=C(O)CCn1c(Cc2ccccc2)nc2ccccc21,5.45%
4,CC1CCN(C(NC(=O)c2ccco2)C(=O)c2ccccc2)CC1 (stereo not given),-1.98%
5,CN(C(=O)COc1nnc(-c2cccs2)c(-c2cccs2)n1)c1ccccc1,2.99%
6,CC(NC(=S)Nc1ccc(OC(F)F)cc1)c1ccc(F)cc1 (stereo not given),2.48%
7,Cn1c(CCc2ccccc2)nnc1SCC(N)=O,-1.05%
8,C/C=C(/C)C(=O)OC1Cc2c(ccc3ccc(=O)oc23)OC1(C)C (stereo not given),47.2% (active)
9,CN(C)CCCn1c(SCCN2C(=O)c3ccccc3C2=O)nc2ccccc2c1=O,-8.89%
10,Cc1cc(C(F)(F)F)nc(SCC(=O)Nc2nccs2)n1,-18.2%
11,CC[n+]1cc(C)ccc1/C=C/c1ccc(N(C)C)cc1,42.6% (active)
12,N=c1n(CCc2ccccc2)c2ccccc2n1Cc1ccccc1F,-56.4%
13,CCC(C)(C(=O)Nc1ccccc1C)N(C(=O)CNC(C)=O)c1ccc(C)cc1 (stereo not given),14.7%
14,Cc1ccc(C)c(OCC(=O)NNC(=O)C2CCC2)c1,0.932%
15,O=C(C1CCCN(S(=O)(=O)c2ccc([N+](=O)[O-])cc2)C1)N1CCCCC1 (stereo not given),-4.88%
16,CC1CCCN(C(=O)CN2C(=O)c3ccccc3S2(=O)=O)C1 (stereo not given),-17.2%
17,O=C(Nc1ccc(-c2csc(Nc3cccc(C(F)(F)F)c3)n2)cc1)c1cccc(C(F)(F)F)c1,-26.3%
